The list is not random: actives were taken first. Their share in the collection is about 11%.
Luciferase inh: Photinus pyralis luciferase inhibition | purified P. pyralis luciferase, luminescence, biochemical | Potency, µM (titrated, usually from 115 µM), most hits filed as inhibitors | 76,000 tested, 2.5% active; active means well fitted curve in the direction sought with a large enough effect; inconclusive means small, poorly fitted or top-dose-only effect, or another doubt; inactive means no such curve, though single readings can be large; an effect the other way counts as inactive or inconclusive; further: nearly all actives have a fitted effect of over 65% in size
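FLuc 10nM, D-luciferin 10uM, ATP 10uM, Mg acetate 10mM, Tris acetate pH 7.5, Tween/BSA; cpd qHTS; enzyme added last; CCD luminescence.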
NPR1 antag: antagonists of human natriuretic peptide receptor Npr1; HEK293 hNpr1 GloSensor cGMP, ANP-stimulated luminescence; Potency, µM (top dose mostly 46.3 µM), most hits filed as inhibitors; 76,000 tested, 1.6% active; further: nearly all actives have a fitted effect of over 60% in size
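HEK293 cells stably expressing human Npr1 and cGMP GloSensor pGS-40F, loaded 2 h with 2% GloSensor reagent, given compound 30 min at room temperature. Luminescence read before and 20 min after 0.1 nM hNppA.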
NIH3T3 tox: cytotoxic compounds in NIH 3T3 cells; NIH 3T3 viability, CellTiter-Glo ATP luminescence, 48-72 h; Potency, µM (doses to about 96.7 µM), usual class: inhibitors; 94,000 tested, 4.3% active; active means well fitted curve in the direction sought with a large enough effect; inconclusive means small, poorly fitted or top-dose-only effect, or another doubt; inactive means no such curve, though single readings can be large; an effect the other way counts as inactive or inconclusive; further: nearly all actives have a fitted effect of over 55% in size
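Cytotoxicity was measured by CellTiter-Glo ATP luminescence after 48 or 72 h compound exposure at 37 °C. Mouse NIH 3T3 fibroblasts were seeded at 400 cells/well and dosed by 23 nL pin transfer.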
HEK293 tox: kills HEK 293 cells; HEK 293 viability, ATP luminescence (CellTiter-Glo), 48-72 h; Potency, µM (titrated, usually from 115 µM), actives largely listed as inhibitors; 94,000 tested, 6.6% active; active means well fitted curve in the direction sought with a large enough effect; inconclusive means small, poorly fitted or top-dose-only effect, or another doubt; inactive means no such curve, though single readings can be large; an effect the other way counts as inactive or inconclusive; further: nearly all actives have a fitted effect of over 60% in size
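Luminescence from cellular ATP, measured with CellTiter-Glo, indicates HEK 293 viability. Cells plated at 250 cells/well are treated with compound for 48 or 72 hr at 37 degree Celsius before reagent addition.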
NPR1 antag cnf: hNpr1 antagonism, confirmation assay; 1,400 tested, 76% active; HEK293 hNpr1 cGMP GloSensor luminescence, ANP-stimulated; shares compounds with NPR1 antag; Potency, µM (doses to about 57.6 µM), hits mostly inhibitors; further: nearly all actives have a fitted effect of over 70% in size
NPR2 antag: antagonizes human Npr2, subtype selectivity check; shares compounds with NPR1 antag; HEK293 hNpr2 GloSensor cGMP luminescence, CNP-stimulated; Potency, µM (series often up to 57.6 µM), usual class: inhibitors; 1,400 tested, 67% active; further: nearly all actives have a fitted effect of over 70% in size
Target sequence (P20594 whole entry, looked up): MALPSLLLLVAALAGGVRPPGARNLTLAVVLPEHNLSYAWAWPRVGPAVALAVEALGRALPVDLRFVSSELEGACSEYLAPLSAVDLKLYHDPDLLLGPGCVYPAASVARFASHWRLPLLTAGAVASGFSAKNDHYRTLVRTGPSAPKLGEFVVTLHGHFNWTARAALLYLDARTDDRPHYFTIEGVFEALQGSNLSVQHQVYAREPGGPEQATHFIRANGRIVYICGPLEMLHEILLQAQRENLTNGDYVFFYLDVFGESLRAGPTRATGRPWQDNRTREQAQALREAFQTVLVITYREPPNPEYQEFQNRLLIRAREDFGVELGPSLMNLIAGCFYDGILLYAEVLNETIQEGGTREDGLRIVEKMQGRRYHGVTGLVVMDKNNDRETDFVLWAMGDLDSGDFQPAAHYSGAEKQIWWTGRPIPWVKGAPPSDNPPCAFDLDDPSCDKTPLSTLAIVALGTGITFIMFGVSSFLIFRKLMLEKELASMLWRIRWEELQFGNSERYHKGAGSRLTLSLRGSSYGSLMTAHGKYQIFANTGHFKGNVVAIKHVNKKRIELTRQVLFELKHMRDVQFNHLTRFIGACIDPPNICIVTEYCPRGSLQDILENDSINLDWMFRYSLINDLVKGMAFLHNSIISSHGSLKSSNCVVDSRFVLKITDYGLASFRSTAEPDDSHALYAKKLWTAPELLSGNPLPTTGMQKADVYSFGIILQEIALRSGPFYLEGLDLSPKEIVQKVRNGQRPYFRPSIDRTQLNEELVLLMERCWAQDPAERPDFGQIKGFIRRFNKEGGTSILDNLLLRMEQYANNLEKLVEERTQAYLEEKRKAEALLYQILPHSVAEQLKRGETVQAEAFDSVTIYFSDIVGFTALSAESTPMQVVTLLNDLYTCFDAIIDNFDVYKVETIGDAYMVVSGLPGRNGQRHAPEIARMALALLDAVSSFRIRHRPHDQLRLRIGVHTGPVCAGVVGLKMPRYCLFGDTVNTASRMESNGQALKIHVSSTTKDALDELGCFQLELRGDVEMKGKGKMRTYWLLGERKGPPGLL
FLuc inh counter: counter-screen for Npr1 antagonists: firefly luciferase inhibitors; 1,400 tested, 0.7% active; shares compounds with NPR1 antag; Potency, µM (doses to about 57.6 µM), most hits filed as inhibitors; AID 1347047; purified FLuc enzyme, luminescence, Km substrate; active means well fitted curve in the direction sought with a large enough effect; inconclusive means small, poorly fitted or top-dose-only effect, or another doubt; inactive means no such curve, though single readings can be large; an effect the other way counts as inactive or inconclusive
GloSensor ctrl: control cell line activity, Npr1 antagonist counter-screen. HEK293 GloSensor cGMP, SNP-stimulated, luminescence. Potency, µM (top dose mostly 57.6 µM), usual class: inhibitors. AID 1347051. 1,400 tested, 69% active. shares compounds with NPR1 antag; further: nearly all actives have a fitted effect of over 70% in size
Of the large screens only hits and unclear results are named; the others gave an inactive call (follow-up assays come after a bar, where shown). Unless noted, the call rests on the fitted dose curve.

O=C(NC1CCCN(c2ccnc3ccnn23)C1)c1cc(F)ccc1Br (stereo not given)	NIH3T3 tox inconclusive (no result: Luciferase inh, NPR1 antag)
O=C1N(C2CCN(Cc3ccc(C(F)(F)F)cc3)CC2)Cc2cccn21	HEK293 tox inconclusive (no result: Luciferase inh, NPR1 antag) | NPR1 antag cnf 15µM | NPR2 antag 17µM | FLuc inh counter inactive | GloSensor ctrl 12µM
O=C(Cc1ccccc1Cl)N1CCC(Cc2nc(-c3ccc(F)cc3)no2)CC1	NPR1 antag 16µM, NIH3T3 tox inconclusive, HEK293 tox inconclusive | NPR1 antag cnf 12µM | NPR2 antag 15µM | FLuc inh counter inactive | GloSensor ctrl 11µM
Cc1cccc(C(=O)N2CC(Oc3ccc(-c4nc(-c5ccccc5)no4)cc3)C2)c1	HEK293 tox inconclusive
COCC(=O)N1CCC(Oc2nccnc2N(C)C)C1 (stereo not given)	none
O=C(c1ccc(F)cc1Cl)N1CCC(Cc2nc(-c3ccccc3)no2)CC1	NPR1 antag 5.6µM, NIH3T3 tox inconclusive, HEK293 tox inconclusive | NPR1 antag cnf 5.4µM | NPR2 antag 5.4µM | FLuc inh counter inactive | GloSensor ctrl 4.3µM
CCOC(=O)c1ccc(NC(=O)Cn2c(N(C)Cc3ccccc3)nc(C)cc2=O)cc1	NPR1 antag 14µM, NIH3T3 tox inconclusive, HEK293 tox 40µM | NPR1 antag cnf 22µM | NPR2 antag 22µM | FLuc inh counter inactive | GloSensor ctrl 22µM
CN(C(=O)[C@@H]1C[C@@H](c2ccc(F)cc2)N(CCOc2ccccc2)C1)c1cccnc1	NIH3T3 tox inconclusive, HEK293 tox inconclusive
COc1ccc(C)cc1NC(=O)Cn1c(N(C)Cc2ccccc2)nc(C)cc1=O	NPR1 antag 13µM, HEK293 tox inconclusive | NPR1 antag cnf 24µM | NPR2 antag 24µM | FLuc inh counter inactive | GloSensor ctrl 31µM
Cc1nccc(N2CCC(Oc3cnc4c(ccn4CCN[S+](C)(=O)[O-])c3)CC2)n1	NPR1 antag 28µM, NIH3T3 tox inconclusive, HEK293 tox inconclusive | NPR1 antag cnf 31µM | NPR2 antag 35µM | FLuc inh counter inactive | GloSensor ctrl 25µM
O=C(c1ccc(OC(F)(F)F)cc1)N1CCN(c2cc(-c3ccc(Cl)cc3)[nH]n2)CC1	NPR1 antag 11µM, NIH3T3 tox 18µM, HEK293 tox 32µM | NPR1 antag cnf 19µM | NPR2 antag 22µM | FLuc inh counter inactive | GloSensor ctrl 19µM
C[S+](=O)([O-])NCc1nnc2n1C(C(=O)NCCc1ccc(Cl)cc1)CC2 (stereo not given)	none (no result: Luciferase inh, NPR1 antag)
COc1ccc(C(=O)N2CCC3(CC2)CC(=O)Nc2ccccc2O3)cc1	NPR1 antag 13µM | NPR1 antag cnf 22µM | NPR2 antag 22µM | FLuc inh counter inactive | GloSensor ctrl 22µM
CC1CCC(NC(=O)c2cc3n(n2)CC(c2ccc(Cl)cc2)OC3)CC1 (stereo not given)	NIH3T3 tox inconclusive, HEK293 tox inconclusive
COCc1cc(NCCSCc2ccccc2C)ncn1	NPR1 antag 11µM, NIH3T3 tox inconclusive, HEK293 tox inconclusive | NPR1 antag cnf 22µM | NPR2 antag 19µM | FLuc inh counter inactive | GloSensor ctrl 15µM
Cc1cc(C(=O)N2C[C@@H](F)C[C@H]2C(=O)N2CCc3ccccc3C2)n(C)n1	none
Cc1cc(Cl)ccc1OCC(=O)N1CCC2(CC1)CC(O)CCO2 (stereo not given)	none
C(=C\c1ccccc1)/CN1CCN(Cc2nc(COc3ccccc3)no2)CC1	NIH3T3 tox inconclusive, HEK293 tox inconclusive | NPR1 antag cnf inconclusive | NPR2 antag inactive | FLuc inh counter inactive | GloSensor ctrl inconclusive
Cc1ccc([S+](=O)([O-])N2CCC(C(=O)N3CCC(N4CCOC4=O)CC3)CC2)cc1	none (no result: Luciferase inh, NPR1 antag)
CCC(=O)N1CCc2sc(C(=O)NC3CCN(Cc4ccccc4)CC3)cc2C1	HEK293 tox inconclusive
Cc1noc(-c2nc(-c3cccc(F)c3)no2)n1	Luciferase inh inconclusive, HEK293 tox inconclusive
O=C(c1cc2ccccc2[nH]1)N1CCN(C(=O)c2nnn3c2COC(c2ccc(Cl)cc2)C3)CC1 (stereo not given)	HEK293 tox inconclusive
CCCn1c(C)cnc1C1CCN(C(=O)Nc2ccccc2OCC)C1 (stereo not given)	none (no result: Luciferase inh, NPR1 antag)
CCOc1ccc(CC(=O)N2CCC(Cc3nc(C(C)C)no3)CC2)cc1	HEK293 tox inconclusive
C[S+](=O)([O-])N1CC2(CCN(Cc3cccnc3)C2)Cc2ccccc21 (stereo not given)	none (no result: Luciferase inh, NPR1 antag)
c1ccc2oc([C@H]3CCN(C4CCCCC4)C3)nc2c1	Luciferase inh inconclusive, NPR1 antag inconclusive
Clc1cnccc1CN1CCNc2cnc(-c3ccccc3)cc2C1	NPR1 antag 28µM, NIH3T3 tox inconclusive, HEK293 tox inconclusive | NPR1 antag cnf 31µM | NPR2 antag 35µM | FLuc inh counter inactive | GloSensor ctrl 31µM
COc1ccc2[nH]c(C(=O)N3CCC4(CC3)CC(O)CCO4)cc2c1 (stereo not given)	none
Fc1ccc(CN2CCOC[C@H]2c2ncc(-c3ccc(F)cc3F)[nH]2)cc1	NPR1 antag inconclusive, NIH3T3 tox inconclusive, HEK293 tox 79µM | NPR1 antag cnf inconclusive | NPR2 antag inconclusive | FLuc inh counter inactive | GloSensor ctrl inconclusive
Cn1ccc2c(C(=O)NCc3cccnc3)nc(-c3cccc4cc[nH]c34)cc21	NPR1 antag inconclusive, NIH3T3 tox inconclusive, HEK293 tox inconclusive | NPR1 antag cnf inconclusive | NPR2 antag inconclusive | FLuc inh counter inactive | GloSensor ctrl inactive
O=[S+]([O-])(Nc1ccccc1)c1ccc2c(c1)OCCN(Cc1ccncc1)C2	NPR1 antag inconclusive, NIH3T3 tox inconclusive, HEK293 tox inconclusive | NPR1 antag cnf 39.6µM | NPR2 antag 35.3µM | FLuc inh counter inactive | GloSensor ctrl 31.4µM
O=C(C[C@@H]1CCNC[C@@H]1Cc1cc(-c2ccc(F)cc2)on1)NCc1ccco1	NIH3T3 tox inconclusive, HEK293 tox inconclusive
COc1ccc(Cl)cc1NC(=O)Cn1c(N2CCC(C)CC2)nc(C)cc1=O	NPR1 antag 11µM, NIH3T3 tox inconclusive, HEK293 tox 45µM | NPR1 antag cnf 19µM | NPR2 antag 19µM | FLuc inh counter inactive | GloSensor ctrl 15µM
c1ccc(-c2nc(NCc3cc4n(n3)CCCNC4)c3ccccc3n2)cc1	NIH3T3 tox inconclusive, HEK293 tox inconclusive
COc1ccc(CN2C(=O)COC[C@H]2C(=O)NCc2ccc(F)cc2F)cc1	none
COc1cccc(CN2C(=O)CCCCC2C(=O)NCCc2ccc(OC)c(OC)c2)c1 (stereo not given)	none (no result: Luciferase inh, NPR1 antag)
CCOC(=O)c1ccc(Nc2nc(-c3ccccc3)no2)cc1	Luciferase inh inconclusive, NIH3T3 tox inconclusive, HEK293 tox inconclusive
CCOc1ccc(CC(=O)Nc2cccc(-c3nnc4n3CCCC4)c2)cc1	NIH3T3 tox inconclusive, HEK293 tox inconclusive

Compound activity deposited in PubChem by National Center for Advancing Translational Sciences (NCATS).
